Laboratory results reported in PubChem BioAssay AID1962 (The Scripps Research Institute Molecular Screening Center, 2009).
Among all 300,000 compounds or so, about 2,500 (0.83%) were called active. For the sample, actives were picked, then their nearest neighbours and some compounds at random. Unmarked numbers belong to inactive results.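 Rule for the calls: active = inhibition above the mean of all tested compounds plus 3 SD, set per screening campaign (cut at about 24% in these data); inactive = the rest.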

The molecules below were run on tRNA 2'-phosphotransferase TPT1 (Candida albicans SC5314) (assay: tRNA 2'-phosphotransferase blockers, C. albicans – biochemical, fluorescence polarization, primary screen (AID 1962;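 note: plate controls were DMSO alone for no effect and ferristatin control at 100 nM for full effect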)). Conditions: recombinant caTPT1, FP RNA substrate dephosphorylation; at 5 µM; active compounds read high.

SMILES | inhibition
CN(C)/C=C1/Nc2ccccc2C1=O | -4.8%
CCn1c(CC(=O)Nc2ccc(C)cc2)nnc1SCC(=O)Nc1nc(C)cs1 | 2.53%
CC(C)NS(=O)(=O)c1ccc(NC(=O)c2cccnc2)cc1 | 6.23%
N#CCc1ccc(NC(=O)c2ccccc2C(=O)Nc2ccc(CC#N)cc2)cc1 | -2.77%
CN(C)Cc1c(C(=O)N/N=C/c2ccccc2OCc2ccc(F)cc2)nnn1-c1nonc1N | 2.3%
COc1cc(/C=C2/C(=O)NN(c3ccc(F)cc3)C2=O)cc([N+](=O)[O-])c1O | -1.74%
Cc1ccc(N2CCN(c3ccc([N+](=O)[O-])cn3)CC2)c(C)c1 | -2.01%
CCOC(=O)c1sc(=NC(=O)c2ccc(Br)cc2)n(C)c1C | -2.11%
Cc1ccc(S(=O)(=O)N(C)c2nc3ccccc3n3c(C(C)C)nnc23)cc1 | 49.9% (active)
CC(C)NC(=O)c1ccc(Cl)cc1Cl | -0.44%
COC(=O)c1[nH]c2cccc(C)c2c1NC(=O)CN1CCCc2ccccc21 | 29% (active)
S=C(NC1CCCCC1)NN1CCOCC1 | -1.16%
CC(=O)N/C(=C/c1ccc(Cl)cc1)C(=O)NCCc1c[nH]c2ccccc12 | -3.35%
Cc1nn2c(=O)cc(COC(=O)c3ccc(NC(=O)C(C)(C)C)cc3)nc2s1 | -2.53%
CN(C)C(=O)N=NC(=O)N(C)C | -3.37%
O=C(Nc1ccc(Cl)c(Cl)c1)N1CC=C(c2ccccc2)CC1 | -0.49%
OCC[C@H]1C[C@@H](O)[C@H](O)[C@@]2(OCCc3ccccc32)O1 | 0.6%
O=C(CNC(=O)c1ccc(F)cc1)c1ccccc1 | 5.07%
CC[C@H]1CN2CCc3cc(OC)c(OC)cc3[C@@H]2C[C@@H]1C[C@H]1NCCc2cc(OC)c(OC)cc21 | 3.04%
CC(C)(C)C(=O)Nc1ccc(C(=O)N/N=C/c2ccccc2OC(=O)c2ccc(Cl)cc2Cl)cc1 | -2.72%
COc1ccc(/C=C2\SC(=S)N(CCC(=O)Nc3ccccn3)C2=O)cc1OC | 1.07%
O=C(NNC(=S)NC1CC2CCC1C2)c1ccc(Cl)cc1 (stereo unspecified) | -4.71%
Cc1cc(NC(=O)Nc2c[nH]c(=O)[nH]c2=O)ccc1Br | 0.27%

SMILES | inhibition
CCOC(=O)c1sc(/N=C/C2=C(O)CC(C)(C)CC2=O)c(C(=O)OCC)c1C | -1.8%
O=C(N1CCOCC1)N1CCOCC1 | -4.04%
CC(C)(C)c1ccc(/C=C2\Oc3c(ccc(O)c3CN3CCN(CCO)CC3)C2=O)cc1 | 33.2% (active)
O=C(c1cc(-c2ccc(F)cc2)on1)N1CCN(c2ccc(F)cc2)CC1 | -5.93%
Cc1ccc2[nH]c(=O)c(CC=C(Cl)Cl)c(C)c2c1 | 1.23%
CC(C)C[C@@H](N)c1nnc(SCC(=O)c2ccc(Cl)cc2)o1 | 3.05%
CC(=O)c1cc(NC(=O)c2ccccc2)c(=O)oc1/C=C/N(C)C | 110% (active)
O=C(Nc1ccccc1Cl)/C(Cl)=C(\Cl)S(=O)c1ccccc1 (stereo unspecified) | -2.57%
N#CC(C#N)=CN=c1ccn(Cc2ccc(Cl)cc2Cl)cc1 | 0.38%
COc1ccc2c(c1)[C@H]1[C@H](CO2)[C@H](c2ccccc2)[C@]2(C)C(=O)Nc3cc(F)c(F)cc3C(=O)N12 | -1.54%
CN1/C(=c2/s/c(=C3/C(=O)N(c4ccccc4)NC3=Nc3ccccc3)n(C)c2=O)C(C)(C)c2ccccc21 | 128% (active)
CCNc1nc(NCC)nc(N/N=C/c2ccc(O)c(OC)c2)n1 | -0.04%
CC(=O)c1sc(N/N=C/c2ccc(C(C)C)cc2)nc1C | 23%
COc1ccc(CCNC(=S)N2CCN(S(=O)(=O)c3ccc(F)cc3)CC2)cc1 | -2.45%
CN(C)c1ccc(-n2cccc2/C=C2/SC(=Nc3ccc(F)cc3)NC2=O)cc1 | 0.75%
O=C(c1cc(C(=O)N2CCN(c3ccc(F)cc3)CC2)cc([N+](=O)[O-])c1)N1CCN(c2ccc(F)cc2)CC1 | -4.38%
C#CCOCCOCCOCCNc1nc(N2CCN(C(=O)Cn3cc(CCCCN)nn3)CC2)nc(N2CCN(C(=O)[C@H](CCCCN)n3cc(CCC(=O)O)nn3)CC2)n1 | -1.83%
O=C(Nc1cccc(F)c1)c1cc(-c2ccco2)nc2ccccc12 | 14.1%
Cc1ccc2[nH]c(=O)c(CN3CCCCC3)c(-c3ccccc3)c2c1 | 31.4% (active)
COC(=O)c1[nH]c2ccccc2c1NC(=O)CN1CCCc2ccccc21 | 11.9%
CS(=O)(=O)c1ccc2c(c1)SC1=NC(=O)/C(=C/c3ccco3)C(=N)N12 | 62.9% (active)
Cc1nn(-c2ccccc2)c(C)c1NC(=O)COc1ccc(Cl)cc1Cl | -4.09%
Nc1nonc1-n1nnc(C(=O)N/N=C/c2cc(Br)ccc2O)c1CSC1=NCCS1 | 24.7% (active)

SMILES | inhibition
CN1C(=O)/C(=C\c2ccc(-c3ccccc3)o2)SC1=S | 47% (active)
CC(C)(Oc1ccc(C2CC2(Cl)Cl)cc1)C(=O)O (stereo unspecified) | -2.25%
Cc1ccc(C(=O)N2CCN(C(=O)N3CCOCC3)CC2)cc1 | -1.08%
CN1C/C(=C/c2cccs2)C(=O)/C(=C\c2cccs2)C1 | -2.84%
O=C(Nc1ccc2c(c1)CCC2)c1ccc(Br)s1 | -6.11%
CC(=O)N1CCN(C(=O)c2cc(-c3ccc(C)o3)nc3ccccc23)CC1 | -4.79%
CS(=O)(=O)N(CC(=O)N/N=C/c1ccccn1)c1ccc(Oc2ccccc2)cc1 | -0.87%
CCOC(=O)c1c(NC(=O)NC(C)(C)C)sc2c1CCN(C)C2 | 2.5%
Cc1nn(C(C)CC(=O)O)c(C)c1C (stereo unspecified) | 0.87%
Cc1c(-c2ccccc2)cn2c1-c1ccc(C)n1CC2 | 49% (active)
Cc1c(Cl)c([N+](=O)[O-])nn1Cc1ccc(C(=O)N/N=C\c2cc(Cl)ccc2O)o1 | 1.45%
COC(=O)C1(S(=O)(=O)C2(C(=O)OC)CCCC2)CCCC1 | -0.48%
CCCCN(CC)C(=O)C1CCCN(S(=O)(=O)c2cccc3nsnc23)C1 (stereo unspecified) | -2.13%
CCN1C(=O)N[C@@H](c2ccccc2)[C@H](C(C)=O)[C@H]1C | 1.78%
Cc1cc(C)nc(NNC2=CC(=O)CC(C)(C)C2)n1 | -0.26%
O=C(N/N=C/c1ccccn1)c1cccnc1 | -1.95%
COc1cc(N=Cc2c(O)[nH]c3ccccc23)cc(OC)c1OC | -0.99%
COc1ccccc1C(=O)NNC(=O)CCN1C(=O)/C(=C\c2ccccc2)SC1=S | -5.63%
Cc1ccc(NS(=O)(=O)c2ccc(N/N=C/c3ccccc3OCC(=O)O)c([N+](=O)[O-])c2)c(C)c1 | -2.41%
CN=c1scc(-c2cc(OC)ccc2OC)n1/N=C/c1c(C)[nH]c2ccccc12 | 62.6% (active)
O=C(C[n+]1cc(Br)cc2ccccc21)c1ccc(F)cc1 | 25.1% (active)
CCOc1cc(/C=C2/C(=N)N3OC(C)=CC3=NC2=O)ccc1OC | 6.06%
CSCCC(NC(=O)c1ccc(Cl)cc1Cl)C(=O)NNC(=O)c1csc(N2CCOCC2)n1 (stereo unspecified) | 1.09%

SMILES | inhibition
O=C(N/N=C/c1sc(N2CCCCC2)nc1-c1cccs1)c1cccnc1 | 61.1% (active)
CCC1C/C(=C/c2cccs2)C(=O)/C(=C/c2cccs2)C1 (stereo unspecified) | 14.5%
Cc1ccc(CC2S/C(=C(/C#N)C(=O)N3CCOCC3)N(c3ccccc3)C2=O)cc1 (stereo unspecified) | 27.6% (active)
CCC(C)Sc1nc(C)nc2c1c(=O)n(C)c(=O)n2C (stereo unspecified) | -1.63%
O=C(CNc1ccc(F)cc1F)NC(=O)NCc1ccco1 | -0.97%
COc1ccc(/C=C(\C#N)c2c[nH]c3ccccc23)cc1 | 0.42%
Cn1c(-c2ccc(C(F)(F)F)cc2)cc2onc(-c3ccccc3)c2c1=O | 1.56%
O=C(CSc1nc2ccc([N+](=O)[O-])cc2[nH]1)c1ccc(Cl)cc1 | -2.05%
Cc1ccc(N=Cc2c(O)cc(C)oc2=O)c(C)c1 | 9.41%
O=C(/C=C/c1ccc(N2CCOCC2)cc1)c1ccccc1 | 84.1% (active)
CC(=O)c1cnc(SCC(=O)O)nc1C | -5.63%
CCN1CCN(C(=O)Cn2nc(C)n3c(cc4c(OC)cccc43)c2=O)CC1 | 1.92%
COc1ccc(Cn2c(C)c(C)c(C#N)c2NC(=O)Nc2ccc(F)cc2)cc1 | 0.17%
NC(=O)c1c(NC(=O)c2ccccc2)sc2c1CCCC2 | 1.25%
CCSC(C)CC1C/C(=N/O)c2c(C)noc2C1 (stereo unspecified) | -7.78%
COc1cc(C(=O)N2CCN(C)CC2)cc(OC)c1OC | 1.91%
Cc1ccn2c(c1)nc(=O)c1cc(S(=O)(=O)N3CCC(C)CC3)ccc12 | 0.45%
COC(=O)Cc1[nH]n(-c2nc3ccccc3s2)c(=O)c1C(C)=Nc1ccc(OC)cc1 | 1.09%
CCOC(=O)/C(C#N)=C/c1ccc(N2CCCCC2)cc1 | 116% (active)
CC1=C(C(=O)Nc2ccccc2)C(c2ccco2)C(C#N)=C(SCC(N)=O)N1 (stereo unspecified) | -4.83%
Cc1cccc(NS(=O)(=O)c2cc(Cl)ccc2Cl)n1 | -0.05%
Cc1cccc(NC(=O)c2ccc(COc3ccccc3[N+](=O)[O-])o2)n1 | 31.1% (active)
